High-throughput results (PubChem BioAssay)
Hits are enriched below; roughly 1.2% of the tested compounds scored in any of these assays.
RGS16-Gao HTS = RGS16-Galphao interaction regulator (human); O15492+P09471; bead-based flow cytometry RGS16-Galphao binding, fluorescence; actives lie on both sides; binding response (% of control), % at 10 µM; 220,000 compounds, 0.38% hits;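 also: Galphao activated by GDP with aluminum fluoride before binding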
Target sequence (O15492 whole entry, looked up): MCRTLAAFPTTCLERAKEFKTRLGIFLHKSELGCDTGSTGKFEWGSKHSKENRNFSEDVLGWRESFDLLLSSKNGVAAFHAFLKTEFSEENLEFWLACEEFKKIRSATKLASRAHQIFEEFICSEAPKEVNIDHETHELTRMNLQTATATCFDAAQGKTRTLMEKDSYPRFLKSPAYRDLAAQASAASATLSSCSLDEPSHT
Target sequence (P09471 whole entry, looked up): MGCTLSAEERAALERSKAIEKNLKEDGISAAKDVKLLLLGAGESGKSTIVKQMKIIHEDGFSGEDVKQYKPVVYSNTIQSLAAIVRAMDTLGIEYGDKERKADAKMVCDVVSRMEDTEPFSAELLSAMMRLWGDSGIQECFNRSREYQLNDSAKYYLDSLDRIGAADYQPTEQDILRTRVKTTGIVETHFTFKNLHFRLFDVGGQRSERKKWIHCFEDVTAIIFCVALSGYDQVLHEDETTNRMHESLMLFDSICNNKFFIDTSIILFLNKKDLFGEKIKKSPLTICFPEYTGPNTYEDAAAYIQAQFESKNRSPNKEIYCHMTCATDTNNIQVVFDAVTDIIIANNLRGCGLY
RGS8-Gao reg = human RGS8-Galphao interaction regulation; 220,000 compounds, 0.34% hits; multiplexed bead flow cytometry, RGS8-Galphao binding; actives lie on both sides; response (percent of control binding), % at 10 µM; P09471; in the data active = response below about 60% or above about 140%; inactive = in between;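 also: Galphao activated as the GDP aluminium fluoride complex binding bead-coupled RGS8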
Target sequence (P09471 whole entry, looked up): as above
Avidin fluor = compound fluoresces at 488/530 nm on avidin beads; compound fluorescence 488/530 nm, flow cytometry; hits give high values; fluorescence (KMESF) at 10 µM; 220,000 compounds, 0.38% hits; in the data active = fluorescence above about 47
RGS4-Gao reg = human RGS4-Galphao interaction regulation; 220,000 compounds, 0.33% hits; Multiplexed bead flow cytometry, RGS4-Galphao binding; actives lie on both sides; AID 1415; binding response (% of control), % at 10 µM; in the data active = binding response below about 49% or above about 150%; inactive = in between;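 also: fluorescent Galphao activated with aluminum fluoride binding bead-coupled RGS4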
RGS7-Gao reg = human RGS7-Galphao interaction regulation | Multiplexed bead flow cytometry, RGS7-Galphao binding; actives lie on both sides | binding response (% of control), % at 10 µM | 220,000 compounds, 0.35% hits; in the data active = binding response below about 49% or above about 150%; inconclusive = no clear call, values can overlap the other calls; inactive = in between;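 also: fluorescent Galphao held in activated GDP-AlF4 state binding bead-coupled RGS7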
GSH fluor = GSH bead compound fluorescence profile. 190,000 compounds, 0.25% hits. GSH beads flow cytometry, compound fluorescence 488/530 nm; hits give high values. fluorescence (KMESF) at 10 µM; in the data active = fluorescence above about 89;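 also: glutathione beads carrying GST-tagged Bcl family fusion proteins plus one bare bead set; values are compound well signal with DMSO vehicle wells as background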
RGS4-Gao HTS = modulates binding between human RGS4 and Galphao; multiplexed bead flow cytometry, RGS–Galpha-o binding; shares compounds with RGS16-Gao HTS; RGS4–Galpha-o binding response, % at 10 µM; AID 1504; 1,600 compounds, 99% hits;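 also: fluorescently labeled Galpha-o bound to GDP with aluminium fluoride binding biotinylated RGS beads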
Biotin-avidin = interferes with biotinylated probe binding to avidin beads. shares compounds with RGS16-Gao HTS. inhibition, % at 10 µM. 1,700 tested, under 10 active. streptavidin beads, fluorescein-biotin binding, flow cytometry;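 active = inhibition above 50%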;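 also: median green fluorescence of gated singlet beads compared with DMSO control wells; 0% = DMSO wells and 100% = complete loss of bead fluorescence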
RGS8-Gao single = RGS8-Galphao interaction regulation, single point confirmation; shares compounds with RGS16-Gao HTS; bead-based flow cytometry RGS8-Galphao binding, fluorescence; actives lie on both sides; binding response (% of control), % at 10 µM; 1,700 compounds, 3% hits; in the data active = binding response below about 72% or above about 130%; inactive = in between;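 also: Galphao activated as GDP AlF4 complex before binding bead RGS8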
RGS7-Gao confirm = RGS7-Galphao interaction regulation, single point confirmation; shares compounds with RGS16-Gao HTS; response (percent of control binding), % at 10 µM; 1,700 compounds, 7.8% hits; bead-based flow cytometry RGS7-Galphao binding; actives lie on both sides; AID 1837; in the data active = response below about 75% or above about 130%; inactive = in between;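 also: fluorescent Galphao activated with GDP and aluminum fluoride binding bead-coupled RGS7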
RGS16-Gao single = RGS16-Galphao interaction regulation, single point confirmation | shares compounds with RGS16-Gao HTS | response (% of control binding), % at 10 µM | bead-based flow cytometry, RGS16-Galphao binding; actives lie on both sides | 1,700 compounds, 4% hits; in the data active = response below about 74% or above about 130%; inactive = in between;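 also: Galphao activated as the GDP aluminium fluoride complex binding bead-coupled RGS16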
RGS4-Gao confirm = confirmation of regulators of human RGS4-Galphao interaction | shares compounds with RGS16-Gao HTS | RGS4-Galphao binding, multiplexed bead flow cytometry; actives lie on both sides | binding response (% of control), % at 10 µM | 1,700 compounds, 4% hits; in the data active = binding response below about 74% or above about 130%; inactive = in between
RGS19-Gao conf = RGS19-Galphao interaction regulation, single point confirmation | shares compounds with RGS16-Gao HTS | bead-based flow cytometry RGS19-Galphao binding; actives lie on both sides | response (percent of control binding), % at 10 µM | 1,700 compounds, 5% hits | AID 1841; in the data active = response below about 50% or above about 160%; inactive = in between;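 also: 100% = no compound control and 0% = blank background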
* marks the source's active call; other numbers are inactive results; [ ] = remark or other dose. Unless noted, no rule for the calls is given here.

`CCOc1ccccc1-c1c2cc(O)c(=O)cc-2oc2cc(O)c(O)cc12` gave RGS16-Gao HTS 47, RGS8-Gao reg 69, Avidin fluor 4, RGS4-Gao reg 85, RGS7-Gao reg 42*, GSH fluor 10, RGS4-Gao HTS 85*, Biotin-avidin -2, RGS8-Gao single 64*, RGS7-Gao confirm 50*, RGS16-Gao single 63*, RGS4-Gao confirm 82 and RGS19-Gao conf 40*.
For Cc1cc([N+](=O)[O-])nn1CC(=O)NCCCn1ccnc1 the results were RGS16-Gao HTS 133, RGS8-Gao reg 122, Avidin fluor 103*, RGS4-Gao reg 147, RGS7-Gao reg 269*[activator], GSH fluor 20, RGS4-Gao HTS 147*, Biotin-avidin -2, RGS8-Gao single 102, RGS7-Gao confirm 80, RGS16-Gao single 89, RGS4-Gao confirm 90 and RGS19-Gao conf 61.
N#C/C(=C\c1ccc(C(=O)O)cc1)c1nc2sc3c(c2c(=O)[nH]1)CCCC3 was read as RGS16-Gao HTS 99, RGS8-Gao reg 97, Avidin fluor 3, RGS4-Gao reg 97 and RGS7-Gao reg inconclusive.
`O=C(COC(=O)Cn1cnc2ccccc21)NCc1ccc(F)cc1` gave RGS16-Gao HTS 103, RGS8-Gao reg 102, Avidin fluor 9, RGS4-Gao reg 101, RGS7-Gao reg inconclusive and GSH fluor 15.
For COc1ccccc1OCCCOc1ccc(C)cc1Br the results were RGS16-Gao HTS 114, RGS8-Gao reg 106, Avidin fluor 3, RGS4-Gao reg 102, RGS7-Gao reg 102 and GSH fluor 16.
`Cc1cc(C)c2c(=O)n(CC(=O)NC3CCCC3)sc2n1` gave RGS16-Gao HTS 41, RGS8-Gao reg 81, Avidin fluor 3, RGS4-Gao reg 93 and RGS7-Gao reg inconclusive.
For CC(=O)c1c(N2CCN(C)CC2)nc(=S)n(-c2cc(C)ccc2C)c1C the results were RGS16-Gao HTS 99, RGS8-Gao reg 98, Avidin fluor 12, RGS4-Gao reg 100, RGS7-Gao reg inconclusive and GSH fluor 15.
Screening CC(=O)N/N=C(\C)c1cccc(NC(=O)c2cccs2)c1 returned RGS16-Gao HTS 43, RGS8-Gao reg 34*, Avidin fluor -3, RGS4-Gao reg -636*, RGS7-Gao reg -112*, GSH fluor 12, Biotin-avidin 0, RGS8-Gao single 100, RGS7-Gao confirm 100, RGS16-Gao single 100, RGS4-Gao confirm 102 and RGS19-Gao conf 110.
CCOC(=O)/C(C(=O)Nc1ccccc1Cl)=C1/NC(C)(C)Cc2ccccc21 was read as GSH fluor 17, Biotin-avidin 5, RGS8-Gao single 95, RGS7-Gao confirm 73*, RGS16-Gao single 86, RGS4-Gao confirm 85 and RGS19-Gao conf 88.
Screening COc1cc(CC(=O)N2CCc3ccccc32)cc(OC)c1OC returned RGS4-Gao reg 146, GSH fluor 44, Biotin-avidin 2, RGS8-Gao single 100, RGS7-Gao confirm 99, RGS16-Gao single 98, RGS4-Gao confirm 98 and RGS19-Gao conf 98.
Screening CCOC(=O)CCCc1c[nH]c2ccccc12 returned RGS16-Gao HTS 112, RGS8-Gao reg 105, Avidin fluor 36, RGS4-Gao reg 103, RGS7-Gao reg 101 and GSH fluor 16.
CCN(CC)C(=O)CN1CCN(c2ncccn2)CC1 was read as RGS16-Gao HTS 271, RGS8-Gao reg 142*[activator], Avidin fluor 3, RGS4-Gao reg 120, RGS7-Gao reg 122, GSH fluor 31, RGS4-Gao HTS 120*, Biotin-avidin 0, RGS8-Gao single 100, RGS7-Gao confirm 86, RGS16-Gao single 93, RGS4-Gao confirm 96 and RGS19-Gao conf 83.
`CCCCCCC(=O)c1c(C)[nH]c(C(=O)OCC)c1C` gave Avidin fluor 11, RGS4-Gao reg 120, RGS7-Gao reg 121, GSH fluor 32, Biotin-avidin 2, RGS8-Gao single 99, RGS7-Gao confirm 99, RGS16-Gao single 102, RGS4-Gao confirm 100 and RGS19-Gao conf 79.
Oc1ccc(N=Nc2n[nH]c(-c3ccccc3)n2)cc1 was read as RGS16-Gao HTS 14*, RGS8-Gao reg 82, Avidin fluor 7, RGS4-Gao reg 91, RGS7-Gao reg 87, GSH fluor 12, RGS4-Gao HTS 91*, Biotin-avidin 1, RGS8-Gao single 95, RGS7-Gao confirm 56*, RGS16-Gao single 72*, RGS4-Gao confirm 72* and RGS19-Gao conf 35*.
`Cc1ccc(Sc2c(O)c3ccccc3n(C)c2=O)cc1` gave RGS16-Gao HTS 14*, RGS8-Gao reg 68, Avidin fluor 1, RGS4-Gao reg 99, RGS7-Gao reg 91, GSH fluor 12, RGS4-Gao HTS 99*, Biotin-avidin 0, RGS8-Gao single 103, RGS7-Gao confirm 107, RGS16-Gao single 105, RGS4-Gao confirm 109 and RGS19-Gao conf 96.
`COc1ccc(NC(=O)CC(=O)Nc2ccc(OC)cc2OC)c(OC)c1` gave RGS16-Gao HTS 110, RGS8-Gao reg 99, Avidin fluor 79*, RGS4-Gao reg 114, RGS7-Gao reg 174*[activator], GSH fluor 31, RGS4-Gao HTS 114*, Biotin-avidin -1, RGS8-Gao single 100, RGS7-Gao confirm 101, RGS16-Gao single 99, RGS4-Gao confirm 100 and RGS19-Gao conf 103.
